Data on eight compounds can be found in PubChem BioAssay (EPA / NIEHS).

For assay [1], the target named is PGR (gene 5241) (UniProt P06401). Put plainly: TOX21_PR_BLA_Followup_Agonist_ratio: Tox21 HEK293 Progesterone Receptor (PR) Agonism Beta-lactamase Follow-Up Assay, Ratio (AID 2283933). The essentials: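 HEK293T PR-UAS-bla, 2% CS-FBS; 6 hr preincubation, cpd/DMSO pinned, 16 hr 37C/5% CO2; LiveBLAzer B/G 2 hr RT; FRET ch2/ch1 ratio, agonist direction vs DMSO. Viability by CellTiter-Glo in same wells.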
Sequence of PGR (gene 5241) (P06401 whole entry, looked up): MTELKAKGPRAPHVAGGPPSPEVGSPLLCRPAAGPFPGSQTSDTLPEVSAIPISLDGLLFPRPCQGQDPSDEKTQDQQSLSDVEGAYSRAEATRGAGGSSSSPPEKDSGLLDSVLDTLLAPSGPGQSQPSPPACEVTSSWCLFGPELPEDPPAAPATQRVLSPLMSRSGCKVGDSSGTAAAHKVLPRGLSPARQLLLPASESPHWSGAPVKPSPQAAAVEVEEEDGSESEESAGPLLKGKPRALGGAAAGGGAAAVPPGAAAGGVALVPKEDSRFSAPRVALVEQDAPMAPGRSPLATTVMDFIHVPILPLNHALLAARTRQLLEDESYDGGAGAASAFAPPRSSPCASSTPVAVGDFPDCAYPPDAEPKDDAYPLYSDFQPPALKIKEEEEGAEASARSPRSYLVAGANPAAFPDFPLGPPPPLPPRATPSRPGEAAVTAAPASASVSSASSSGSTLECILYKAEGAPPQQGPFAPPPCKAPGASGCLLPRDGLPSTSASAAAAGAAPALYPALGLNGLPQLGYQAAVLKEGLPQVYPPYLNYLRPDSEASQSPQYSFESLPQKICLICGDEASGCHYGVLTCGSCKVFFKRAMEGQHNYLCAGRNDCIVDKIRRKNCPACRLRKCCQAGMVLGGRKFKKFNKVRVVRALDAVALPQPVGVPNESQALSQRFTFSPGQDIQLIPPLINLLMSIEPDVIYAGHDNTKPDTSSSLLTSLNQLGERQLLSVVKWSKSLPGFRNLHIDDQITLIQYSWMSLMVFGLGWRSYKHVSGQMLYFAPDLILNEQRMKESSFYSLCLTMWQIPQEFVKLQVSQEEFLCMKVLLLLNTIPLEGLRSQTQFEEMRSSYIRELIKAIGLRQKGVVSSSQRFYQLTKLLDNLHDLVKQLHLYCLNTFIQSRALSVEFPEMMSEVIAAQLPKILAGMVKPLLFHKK

Assay [2] has the same target. Put plainly: TOX21_PR_BLA_Followup_Antagonist_ratio: Tox21 HEK293 Progesterone Receptor (PR) Antagonism Beta-lactamase Follow-Up Assay, Ratio (AID 2283934). A digest of the protocol:
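HEK293T PR-UAS-bla, 2% CS-FBS; 6 hr plating, then cpd + R5020 (1 nM final), 16 hr 37C/5% CO2. B/G FRET substrate 2 h RT. Ratio ch2/ch1 vs DMSO; CellTiter-Glo viability multiplexed, autofluorescence checked.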

A short description of assay [3]: TOX21_PR_BLA_Followup_Agonist_viability: Viability Assessment in the Tox21 HEK293 Progesterone Receptor (PR) Agonism Beta-lactamase Follow-Up Assay (AID 2283935).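 Further: cells exposed to compound for 16 hr at 37 °C; signal loss means lower viability so actives are cytotoxic.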 A digest of the protocol: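 HEK293T PR-UAS-bla, 3,000 cells/well, 2% CS-FBS; 6 hr pre-incubation; cpd in DMSO, 16 hr 37C; LiveBLAzer 2 hr RT, then CellTiter-Glo 30 min RT, luminescence. Decrease = lost viability.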

The nature of assay [4]: TOX21_PR_BLA_Followup_Antagonist_viability: Viability Assessment in the Tox21 HEK293 Progesterone Receptor (PR) Antagonism Beta-lactamase Follow-Up Assay (AID 2283936).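 Further: hits lower the luminescence signal meaning cytotoxicity.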 The essentials: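 PR-UAS-bla HEK293T cells (3,000/well, 2% charcoal-stripped FBS) given compound plus R5020 agonist, 16 h at 37C. CellTiter-Glo added after bla read, 30 min at room temperature; luminescence loss indicates cytotoxicity.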

In assay [5] the target is PGR (gene 5241) (UniProt P06401). Put plainly: TOX21_PR_LUC_Followup_Agonist: Tox21 HEK293 Progesterone Receptor (PR) Agonism Luciferase Follow-Up Assay (AID 2283937; active means hit-call score of the fitted dose curve at least 0.9, where 1 is the maximum; inactive means score below 0.9). A digest of the protocol: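 Cells: HEK293-PR-A-luc, 3,000/well, 10% charcoal-stripped FBS assay medium. Compound added after 5 h; 16 h, 37C, 0% CO2. ONE-Glo luciferase, luminescence. Positive fit vs DMSO.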

Assay [6] shares this target. Put plainly: TOX21_PR_LUC_Followup_Antagonist: Tox21 HEK293 Progesterone Receptor (PR) Antagonism Luciferase Follow-Up Assay (AID 2283938).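 Further: curve fitted upward as signal gain over DMSO baseline despite antagonist label.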 The essentials: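 Luminescence from ONE-Glo reagent, measured after 30 min at room temperature, served as readout. Cells (HEK293 carrying PR-A-luc) had been treated 16 h at 37C with DMSO-dissolved compounds. Activity was fitted against DMSO controls.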

The nature of assay [7]: TOX21_PR_LUC_Followup_Antagonist_viability: Viability Assessment in the Tox21 HEK293 Progesterone Receptor (PR) Antagonism Luciferase Follow-Up Assay (AID 2283940). The essentials:
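Multiplexed viability counter-screen: after 5 days in charcoal-stripped-FBS medium, HEK293-PR-A-luc cells are plated, pinned with DMSO-dissolved compounds for 16 h at 37C, and ATP content is quantified luminescently via CellTiter-Glo.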

The nature of assay [8]: TOX21_PR_LUC_Followup_Agonist_viability: Viability Assessment in the Tox21 HEK293 Progesterone Receptor (PR) Agonism Luciferase Follow-Up Assay (AID 2283941).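 Further: loss of signal means cytotoxicity so actives lower viability.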 A digest of the protocol: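 Cells were kept 5 days in charcoal-stripped serum medium before plating HEK293-PR-A-luc at 3,000 cells/well. After 5 h they received DMSO-dissolved compound and incubated 16 h at 37C. Viability was taken from CellTiter-Glo ATP luminescence.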

Assay [9] can be described thus: TOX21_TRB_BLA_Antagonist_Followup_viability: Viability Assessment in the Tox21 Thyroid Hormone Receptor beta Antagonism Beta-lactamase (BLA) Follow-Up Assay (AID 2283961). A digest of the protocol:
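Viability read as CellTiter-Glo ATP luminescence (loss of signal = cytotoxicity) in the same plates as the TRβ-bla readout. TRβ-LBD/GAL4 UAS-bla HEK293T cells were exposed to compounds, 11 concentrations in triplicate, for 18 h at 37C/5% CO2.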

Assay [10] in a line: TOX21_TR_RXR_BLA_Antagonist_Followup_viability: Viability Assessment in the Tox21 Thyroid Hormone Receptor beta Retinoid X Receptor alpha (RXRa) Antagonism Beta-lactamase (BLA) Follow-Up Assay (AID 2283979). A digest of the protocol:
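Follow-up compounds (11 concentrations, triplicate) were incubated 16 h at 37C/5% CO2 with HEK293T RXRa-bla cells seeded at 2,500/well in charcoal-stripped-serum medium. ATP content by CellTiter-Glo luminescence gave viability; curves fitted in both directions against DMSO.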

Assay [11] has as its target Thyroid hormone receptor alpha (Rattus norvegicus) + Thyroid hormone receptor beta (Rattus norvegicus) (UniProt P18113+P63059). The assay is described as follows: TOX21_TR_LUC_GH3_Agonist_Followup: Tox21 GH3 Thyroid Hormone Receptor Agonism Luciferase Follow-Up Assay (AID 2283939). A digest of the protocol: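 Rat GH3 cells (1,500/well) in serum-free assay medium, treated with 15-point series, 92 uM to 5 nM final, for 24 h at 37C. Luciferase via ONE-Glo luminescence; gain of signal fitted against DMSO, T3 positive control.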

The next assay deals with THRA (gene 7067) (UniProt P10827). The assay is described as follows: TOX21_TRA_COA_Agonist_Followup_ratio: Tox21 Thyroid Hormone Receptor alpha Agonism through Coactivator Recruitment Follow-Up Assay, Ratio (AID 2283948; active means hit-call score of the fitted dose curve at least 0.9, where 1 is the maximum; inactive means score below 0.9). A digest of the protocol: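 GST-TRa LBD 2.5 nM + 0.10% BSA + cpd; add fluorescein-SRC-2 200 nM, Tb-anti-GST 2 nM. TR-FRET ex 340, em 520/495 ratio. Norm: DMSO 0%, T3 100%; gain-of-signal fit.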
Sequence of THRA (gene 7067) (P10827 whole entry, looked up, the tested form may be a part): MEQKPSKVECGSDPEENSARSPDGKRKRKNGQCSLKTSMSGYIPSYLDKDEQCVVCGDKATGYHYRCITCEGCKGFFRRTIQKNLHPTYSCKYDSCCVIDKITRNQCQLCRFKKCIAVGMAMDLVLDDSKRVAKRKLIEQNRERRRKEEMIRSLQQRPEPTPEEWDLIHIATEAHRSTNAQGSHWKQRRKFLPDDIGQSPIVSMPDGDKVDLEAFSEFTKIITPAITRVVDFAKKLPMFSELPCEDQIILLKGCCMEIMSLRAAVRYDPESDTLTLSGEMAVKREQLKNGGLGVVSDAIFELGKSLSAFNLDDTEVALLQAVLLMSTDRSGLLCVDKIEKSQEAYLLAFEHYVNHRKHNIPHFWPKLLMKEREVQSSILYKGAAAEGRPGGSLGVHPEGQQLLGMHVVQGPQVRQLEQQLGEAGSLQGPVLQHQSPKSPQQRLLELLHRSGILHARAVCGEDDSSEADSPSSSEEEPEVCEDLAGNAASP

For assay [12], the target named is THRB (gene 7068) (UniProt P10828). Put plainly: TOX21_TRB_COA_Agonist_Followup_ratio: Tox21 Thyroid Hormone Receptor beta Agonism through Coactivator Recruitment Follow-Up Assay, Ratio (AID 2283963; active means hit-call score of the fitted dose curve at least 0.9, where 1 is the maximum; inactive means score below 0.9). The essentials:
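Cell-free TR-FRET coactivator recruitment: GST-tagged TRβ LBD (5.0 nM) with 0.10% BSA incubated with compound, then fluorescein-SRC-2 peptide (200 nM) and Tb-anti-GST antibody (2 nM) added. 520:495 nm ratio normalized to DMSO (0%) and T3 (100%).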

Assay [13] concerns the target Retinoic acid receptor RXR-alpha (Homo sapiens) (UniProt P19793). Put plainly: TOX21_TR_RXR_BLA_Agonist_Followup_ratio: Tox21 Thyroid Hormone Receptor beta Retinoid X Receptor alpha (RXRa) Agonism Beta-lactamase (BLA) Follow-Up Assay, Ratio (AID 2283968). The essentials: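 HEK293T RXRa-bla, qHTS; cpd 11-pt conc. in triplicate, 16 h 37C/5% CO2; CCF4-AM 2 h RT; ratio 460:530 nm; agonist direction vs DMSO; 9-cis retinoic acid as positive control.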

The nature of assay [14]: CEETOX_H295R_CORTISOL_noMTC: CeeTox H295R High-throughput Steroidogenesis Assay for Cortisol, maximum tolerated concentration (MTC) filtered results only (AID 2283916; active means hit-call score of the fitted dose curve at least 0.9, where 1 is the maximum; inactive means score below 0.9). Conditions: actives raise or lower the signal. The essentials: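 Cortisol secretion measured by LC-MS/MS after 48 h chemical treatment (final 0.1% DMSO) of forskolin-primed (10 uM, 48 h) H295R cells; gain or loss fitted relative to DMSO, without maximum-tolerated-concentration filtering.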

Assay [15] can be described thus: CEETOX_H295R_CORTIC_noMTC: CeeTox H295R High-throughput Steroidogenesis Assay for Corticosterone (CORTIC), maximum tolerated concentration (MTC) filtered results only (AID 2283917; active means hit-call score of the fitted dose curve at least 0.9, where 1 is the maximum; inactive means score below 0.9). Conditions: actives raise or lower the signal. The essentials: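 Following OECD 456 with minor changes, H295R cultures received 10 uM forskolin for 48 h, then test chemical at 0.1% DMSO for 48 h. Media steroids were extracted and measured by LC-MS/MS.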

A short description of assay [16]: CEETOX_H295R_DOC_noMTC: CeeTox H295R High-throughput Steroidogenesis Assay for DOC, maximum tolerated concentration (MTC) filtered results only (AID 2283918; active means hit-call score of the fitted dose curve at least 0.9, where 1 is the maximum; inactive means score below 0.9). Conditions: actives raise or lower the signal. A digest of the protocol: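 11-Deoxycorticosterone secreted by human adrenal H295R cells quantified by HPLC-MS/MS after 48 h chemical exposure (0.1% DMSO), following 48 h 10 uM forskolin prestimulation. Concentrations not filtered by MTT-derived MTC; bidirectional fitting.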

Assay [17] is described as follows: CEETOX_H295R_PROG_noMTC: CeeTox H295R High-throughput Steroidogenesis Assay for Progesterone (PROG), maximum tolerated concentration (MTC) filtered results only (AID 2283920; active means hit-call score of the fitted dose curve at least 0.9, where 1 is the maximum; inactive means score below 0.9). The note with it: actives raise or lower the signal. The essentials:
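H295R cells; forskolin 10 uM x 48 h prestim; test cpd 48 h, 0.1% DMSO final; media progesterone via LC-MS/MS; bidirectional fit vs DMSO; no MTT-based MTC filter applied.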

Assay [18] addresses THRB (gene 7068) (UniProt P10828). Put plainly: TOX21_TRB_BLA_Agonist_Followup_ratio: Tox21 Thyroid Hormone Receptor beta Agonism Beta-lactamase (BLA) Follow-Up Assay, Ratio (AID 2283954). A digest of the protocol:
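Human TRβ LBD–GAL4 DBD fusion in GeneBLAzer UAS-bla HEK293T cells; 11 concentrations in triplicate, 18 h at 37°C/5% CO2, T3 as agonist control. CCF4-AM substrate 2 h at room temperature; 460:530 nm ratio fitted for gain of signal versus DMSO.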

The nature of assay [19]: TOX21_TR_RXR_BLA_Agonist_Followup_viability: Viability Assessment in the Tox21 Thyroid Hormone Receptor beta Retinoid X Receptor alpha (RXRa) Agonism Beta-lactamase (BLA) Follow-Up Assay (AID 2283970). A digest of the protocol: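 Cells: HEK293T RXRa-UAS-bla, 2,500/well; medium phenol red-free DMEM + 2% charcoal-stripped FBS; 16h, 37C/5% CO2; qHTS concentration series. Read: CellTiter-Glo luminescence (ATP); bidirectional fit, DMSO = baseline.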

A word on the AC50: it is the concentration at which the activity in the assay is half-maximal.

Results filed as inconclusive are left out. Calls of active or inactive are those of the source. How the source made its calls, unless noted: active means hit-call score of the fitted dose curve at least 0.9, where 1 is the maximum; inconclusive means response in the unintended direction; inactive means score below 0.9.

Sequence of THRB (gene 7068) (P10828 whole entry, looked up, the tested form may be a part): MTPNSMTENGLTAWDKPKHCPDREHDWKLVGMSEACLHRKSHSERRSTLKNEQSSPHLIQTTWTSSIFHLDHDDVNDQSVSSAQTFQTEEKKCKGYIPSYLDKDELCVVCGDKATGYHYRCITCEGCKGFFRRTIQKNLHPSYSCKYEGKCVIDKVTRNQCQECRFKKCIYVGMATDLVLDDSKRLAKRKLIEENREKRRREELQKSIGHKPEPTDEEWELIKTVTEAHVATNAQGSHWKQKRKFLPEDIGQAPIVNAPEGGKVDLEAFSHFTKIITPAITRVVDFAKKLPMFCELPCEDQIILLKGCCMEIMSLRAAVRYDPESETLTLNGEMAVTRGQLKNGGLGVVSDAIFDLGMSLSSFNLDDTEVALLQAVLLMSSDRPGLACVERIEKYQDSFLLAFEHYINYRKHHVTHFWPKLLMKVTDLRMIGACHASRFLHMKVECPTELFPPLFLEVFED
Sequence of Thyroid hormone receptor alpha (Rattus norvegicus) + Thyroid hormone receptor beta (Rattus norvegicus) (P63059 whole entry, looked up): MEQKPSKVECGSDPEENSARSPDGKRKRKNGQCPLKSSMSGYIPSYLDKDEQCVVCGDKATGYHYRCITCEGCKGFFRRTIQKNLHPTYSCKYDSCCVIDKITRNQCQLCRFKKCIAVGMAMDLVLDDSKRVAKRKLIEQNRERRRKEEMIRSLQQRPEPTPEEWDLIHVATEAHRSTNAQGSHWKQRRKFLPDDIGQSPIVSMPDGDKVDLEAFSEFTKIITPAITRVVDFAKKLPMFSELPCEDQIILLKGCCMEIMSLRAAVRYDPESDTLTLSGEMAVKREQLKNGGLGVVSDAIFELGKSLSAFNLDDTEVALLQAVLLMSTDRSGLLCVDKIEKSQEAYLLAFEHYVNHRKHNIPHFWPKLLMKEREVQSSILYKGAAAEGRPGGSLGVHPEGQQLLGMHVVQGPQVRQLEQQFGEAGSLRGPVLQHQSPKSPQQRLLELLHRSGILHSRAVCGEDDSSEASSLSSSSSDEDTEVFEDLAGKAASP
Sequence of Thyroid hormone receptor alpha (Rattus norvegicus) + Thyroid hormone receptor beta (Rattus norvegicus) (P18113 whole entry, looked up): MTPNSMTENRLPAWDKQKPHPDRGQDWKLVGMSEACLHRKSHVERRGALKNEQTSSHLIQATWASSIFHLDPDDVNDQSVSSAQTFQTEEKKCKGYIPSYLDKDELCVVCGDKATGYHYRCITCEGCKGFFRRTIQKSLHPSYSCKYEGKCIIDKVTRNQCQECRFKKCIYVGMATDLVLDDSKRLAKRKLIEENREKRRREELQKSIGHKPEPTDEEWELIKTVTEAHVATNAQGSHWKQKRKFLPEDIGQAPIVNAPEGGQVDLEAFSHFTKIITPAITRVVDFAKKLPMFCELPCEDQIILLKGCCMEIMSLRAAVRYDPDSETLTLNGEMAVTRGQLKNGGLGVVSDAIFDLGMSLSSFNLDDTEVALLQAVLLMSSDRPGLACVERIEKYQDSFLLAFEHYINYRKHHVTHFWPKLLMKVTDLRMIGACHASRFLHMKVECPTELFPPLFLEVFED
Sequence of Retinoic acid receptor RXR-alpha (Homo sapiens) (P19793 whole entry, looked up): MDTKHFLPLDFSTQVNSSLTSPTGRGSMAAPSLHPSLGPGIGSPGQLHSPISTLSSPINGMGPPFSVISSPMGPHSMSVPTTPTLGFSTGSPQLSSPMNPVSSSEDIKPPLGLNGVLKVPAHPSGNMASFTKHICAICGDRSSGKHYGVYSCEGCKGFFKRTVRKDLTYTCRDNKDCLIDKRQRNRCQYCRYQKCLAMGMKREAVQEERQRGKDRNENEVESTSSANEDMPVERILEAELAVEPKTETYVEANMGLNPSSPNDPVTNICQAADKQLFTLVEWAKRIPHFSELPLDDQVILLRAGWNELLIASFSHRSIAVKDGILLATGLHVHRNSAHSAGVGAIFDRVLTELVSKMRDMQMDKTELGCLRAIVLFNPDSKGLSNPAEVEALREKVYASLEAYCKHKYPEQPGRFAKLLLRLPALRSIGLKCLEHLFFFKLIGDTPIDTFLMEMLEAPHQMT

In the case of `CCCc1c(OCCCOc2ccc(OCC(=O)O)cc2)ccc(C(C)=O)c1O`, the result (with PGR (gene 5241) [1]; in assay [3]; in [4]; in the assay with PGR (gene 5241) [5]; in [7]; in [8]) was inactive. Further, the concentration at half-maximal activity (AC50) was 31.5 µM (active) with PGR (gene 5241) [2] and 63.6 µM (active) with PGR (gene 5241) [6].
Regarding `O=c1cc(-c2ccccc2)oc2cc(O)cc(O)c12`, the result (with PGR (gene 5241) [1]; in [3]; in assay [4]; with PGR (gene 5241) [6]; in [7]; in [8]) was inactive. Also, the AC50 is 8.76 µM (active) in the assay with PGR (gene 5241) [2] and 31 µM (active) with PGR (gene 5241) [5].
Turning to `CC(=O)O[C@]1(C(C)=O)CC[C@H]2[C@@H]3C[C@H](C)C4=CC(=O)CC[C@]4(C)[C@H]3CC[C@@]21C`, the compound was called inactive in assay [9] and in assay [10].
For the compound `CC(CCO)CCCC(C)(C)O` (configuration not stated), the AC50 in [11] is 1.44 µM (active). For the same compound, the outcome (in the assay with THRA (gene 7067); with THRB (gene 7068) [12]; in assay [13]) was inactive.
For `CC1CC(OC(=O)c2ccccc2O)CC(C)(C)C1` (configuration not stated), the compound was classed as inactive in assay [14], in assay [15], in [16] and in assay [17].
`Cc1cccc(C)c1[N+](=O)[O-]`: the result (in [11]; in the assay with THRA (gene 7067); with THRB (gene 7068) [18]; with THRB (gene 7068) [12]; in assay [13]; in assay [19]) was inactive.
For the compound `C[C@]12CC[C@H]3[C@@H](CCC4=CC(=O)CC[C@@]43C)[C@@H]1CC[C@@H]2C(=O)CO`, the result (with PGR (gene 5241) [2]; in [3]; in assay [4]; with PGR (gene 5241) [6]; in assay [7]; in assay [8]) was inactive.
As to `O=C(Oc1ccccc1)c1ccc(O)cc1`, the outcome (with PGR (gene 5241) [2]; in [3]; in assay [4]; in assay [8]) was inactive.
